The whole screen tested about 370,000 compounds, of which about 4,700 (1.3%) were called active.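 How the source made its calls: active means inhibition above the plate cutoff, the mean of all test compounds on that plate plus 3 SD (cut at about 35% in these data); inactive means the rest.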 What follows is part of a selection rich in actives, with near analogues and random picks from the rest.

A short description of this assay: binders of r(CAG) RNA repeats, primary screen, biochemical, fluorescence (AID 651821).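 Further: 0% = DMSO alone and 100% = 100 µM mitoxantrone as full dye displacement; higher means more dye released from RNA so lower well fluorescence.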 Particulars: r(CAG) RNA repeat, TO-PRO-1 dye displacement fluorescence; at 3 µM; stronger effect = higher value.
`COCc1cc(C(C)=O)ccc1OC`: the inhibition is 3.9% (inactive).
As for `COc1ccccc1OC(C)C(=O)Nc1ccc(S(=O)(=O)Nc2nccs2)cc1` (stereo not given), the inhibition was 19.7% (inactive).
Regarding `COc1ccc(-c2cc(=O)oc3cc(OCC(=O)N[C@@H](Cc4c[nH]c5ccccc45)C(=O)O)ccc23)cc1`, the inhibition is 55.5% (active).
For `Cc1noc(C)c1NC(=O)Nc1ccc2c(c1)C(=O)N([C@H](C)CO)C[C@H](C)[C@H](CN(C)Cc1ccncc1)OCCCC[C@@H](C)O2`, the inhibition is 6.45% (inactive).
On to `CCC(C(=O)Nc1c(C)cccc1C)n1c(-c2cc(C)cs2)nc2ccccc21` (stereo not given), for which the inhibition is 2.46% (inactive).
As to `COc1ccc(C2CC=C(C(=O)O)C(c3ccccc3F)N2S(=O)(=O)c2ccc(C)cc2)cc1OC` (stereo not given), the inhibition is 24.2% (inactive).
The same measure for `CN(C)S(=O)(=O)c1cccc(C(=O)N/N=C\c2ccco2)c1`: 3.29% (inactive); for `Cc1ccc(C)c(CN2CCC(CNC(=O)C3CCCN(c4ncnc5c4nc4n5CCCCC4)C3)CC2)c1` (stereo not given): -1.34% (inactive); for `COc1ccc(S(=O)(=O)Nc2cc(C)on2)cc1NC(C)=O`: 3.85% (inactive).
`CCc1ccccc1NC(=O)CSc1nnc(-c2cccs2)o1`: the inhibition was -0.17% (inactive).
Take `CCOc1ccc(-n2c(SCC(=O)Nc3cc(C(=O)O)ccc3Cl)nc3ccccc3c2=O)cc1`: the inhibition was 46.3% (active).
The same measure for `CC1=C(C(=O)N(C)C)C(c2ccccc2OC(F)F)NC(=O)N1` (stereo not given): -5.88% (inactive).
As to `O=C(Nc1ccc(S(=O)(=O)Nc2nccs2)cc1)c1cccc(S(=O)(=O)N2CCOCC2)c1`, the inhibition is 34.7% (active).
The same measure for `COC(=O)C1CN(CCc2ccccc2)CCS(=O)(=O)N1Cc1ccc(F)cc1` (stereo not given): 5.69% (inactive); for `COc1ccc(-n2c(SCC(=O)NC3CCCC3)nnc2-c2ccncc2)cc1`: 3.34% (inactive).
As to `Brc1ccc2nc(-c3ccccc3)c(Cc3ccccc3)n2c1`, the inhibition is 13.1% (inactive).
The same measure for `O=C(NNC(=S)NCCCN1CCOCC1)c1ccncc1`: -0.42% (inactive); for `O=C1c2ccccc2NC(c2ccccc2O)N1NS(=O)(=O)c1ccccc1` (stereo not given): 2.81% (inactive); for `Cc1cc(C(=O)NNC(=O)c2cccc(S(=O)(=O)N3CCOCC3)c2)c2ccccc2n1`: 0.6% (inactive).
Take `COC(=O)c1c(NC(=O)C2CC(C)=C(C)CC2C(=O)O)sc2c1CCCCC2` (stereo not given): the inhibition is 53.5% (active).
For the compound `C=CCN(C(=O)[C@@H](CCCC)[C@@H](O)c1ccc(Cl)cc1)c1ccccc1`, the inhibition was -0.19% (inactive).
With `O=C(CCC1CCCN(Cc2ccc(O)c(Cl)c2)C1)NCc1ccccc1F` (stereo not given), the inhibition was -2.68% (inactive).
Turning to `CN(C(=O)COC(=O)c1cc(-c2ccco2)nc2ccccc12)C1CCS(=O)(=O)C1` (stereo not given), the inhibition was 42.3% (active).
With `O=C(O)c1cccc(NC(=O)c2cc(-c3cccc(Cl)c3)nc3ccccc23)c1`, the inhibition was 49.4% (active).
The same measure for `O=C(COc1ccccc1Cl)Nn1cnnc1`: 2.37% (inactive).

The values are drawn from PubChem BioAssay AID651821 (The Scripps Research Institute Molecular Screening Center, 2012).
